PubChem BioAssay (NCI)
This is part of a sample that, as a whole, favours compounds with a hit. Of some 83,000 tested, about 20% had one in any assay.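 Percent growth is the endpoint: 0 to 100 indicates growth inhibition (40 means 60% inhibition), 0 means no net growth, and negative values indicate cell death.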 Values without a mark were called inactive. Activity calls are given as the source filed them. Rule for the calls: active = growth percent below 10; inactive = the rest.

Columns and labels:
Experiment in all cases: NCI-60 one-dose screen, 48 h (100 = growth as untreated, 0 = no growth, -100 = all killed)
Details in all cases: 10 µM
SN12C renal = system: SN12C renal
UO-31 renal = system: UO-31 renal
TK-10 renal = system: TK-10 renal
ACHN renal = system: ACHN renal
CAKI-1 renal = system: CAKI-1 renal
A498 renal = system: A498 renal
CCRF-CEM leukemia = system: CCRF-CEM leukemia
MOLT-4 leukemia = system: MOLT-4 leukemia
SR leukemia = system: SR leukemia
RPMI-8226 leukemia = system: RPMI-8226 leukemia
OVCAR-8 ovarian = system: OVCAR-8 ovarian
OVCAR-5 ovarian = system: OVCAR-5 ovarian
OVCAR-4 ovarian = system: OVCAR-4 ovarian
SK-OV-3 ovarian = system: SK-OV-3 ovarian
IGROV1 ovarian = system: IGROV1 ovarian
OVCAR-3 ovarian = system: OVCAR-3 ovarian
HS 578T breast = system: HS 578T breast
NCI/ADR-RES ovarian = system: NCI/ADR-RES ovarian
T-47D breast = system: T-47D breast

Compound | growth (SN12C renal) | growth (UO-31 renal) | growth (TK-10 renal) | growth (ACHN renal) | growth (CAKI-1 renal) | growth (A498 renal) | growth (CCRF-CEM leukemia) | growth (MOLT-4 leukemia) | growth (SR leukemia) | growth (RPMI-8226 leukemia) | growth (OVCAR-8 ovarian) | growth (OVCAR-5 ovarian) [%] | growth (OVCAR-4 ovarian) | growth (SK-OV-3 ovarian) | growth (IGROV1 ovarian) | growth (OVCAR-3 ovarian) | growth (HS 578T breast) | growth (NCI/ADR-RES ovarian) | growth (T-47D breast)
CCC(=O)N1C/C(=C/c2ccc(OC)cc2)C(=O)/C(=C/c2ccc(OC)cc2)C1 | 27.4% | -7.25% (active) | 70.3% | 28.4% | 13.1% | 83.5% | -5.27% (active) | 11% | -11% (active) | -15.8% (active) | 10.7% | 96.1 | 58.3% | 40.8% | 41.8% | -6.54% (active) | 9.81% (active) | 25% | 57%
CC(C)(Cl)CCC1=C(Cl)C(=O)c2ccccc2C1=O | 79.9% | 36.5% | 124% | 26.3% | 96% | 27.4% | -33.9% (active) | -16.2% (active) | -25.3% (active) | -28.9% (active) | 68% | 101 | 11.5% | 92.6% | 39.7% | 22.9% | 62.6% | 62.9% | -38.7% (active)
CSc1nn(-c2ccccc2)c2ncnc(Oc3ccccc3)c12 | 86.2% | 7.79% (active) | 106% | 106% | 88.7% | 138% | 89.6% | 97.3% | 84% | 84.5% | 99% | 96.2 | 86.9% | 104% | 87.4% | 91.2% | 148% | 96.6% | 87.7%
COc1ccc(-c2nn(-c3cccc(NC(=O)Nc4cccc(C(F)(F)F)c4)c3)cc2-c2ccncc2)cc1Cl | 19.7% | -4.03% (active) | 11.8% | 17.5% | 1.63% (active) | 0.293% (active) | 2.2% (active) | 2.54% (active) | 4.34% (active) | -11% (active) | -4.63% (active) | 56.1 | 18.1% | 20.4% | 14.5% | 3.89% (active) | 32.5% | 0.659% (active) | -6.95% (active)
COc1ccc(/C=C2/CN(CCC#N)C/C(=C\c3ccc(OC)cc3)C2=O)cc1 | -57% (active) | -43.8% (active) | 16.2% | 8.83% (active) | -19.4% (active) | 56.3% | 0.103% (active) | 3.59% (active) | -2.63% (active) | -17.2% (active) | 1.11% (active) | 59.7 | 17.3% | 13.4% | 7.88% (active) | -26% (active) | 33.1% | 7.02% (active) | 39.4%
O=C1/C(=C\c2ccc(Cl)cc2)CN(C(=O)c2ccccc2)C/C1=C\c1ccc(Cl)cc1 | 36.8% | 2.38% (active) | 94.7% | 47.4% | 32.4% | 84.2% | 11.2% | 21.5% | -20.1% (active) | -25% (active) | 4.04% (active) | 83.8 | 36% | 59.3% | 4.31% (active) | -8.04% (active) | 5.5% (active) | 28.3% | 67.2%
COc1cccc(C(=O)Nc2ccc(CN3CCc4nc5cc(OC)c(OC)cc5cc43)cc2)c1 | 54.1% | 27.5% | 42.4% | 36.9% | 21.7% | 20.5% | 28.7% | 25.7% | 24.1% | 40% | 46.8% | 64.8 | 57.1% | 74.2% | 31.8% | 53.1% | 61.2% | 47.1% | 32.4%
O=C(Nc1cccc(-n2cc(-c3ccncc3)c(-c3ccc(O)c(Cl)c3)n2)c1)c1cccc(C(F)(F)F)c1 | 49.9% | 15.8% | 46.9% | 29.6% | 12.2% | 57.7% | 19.8% | 29.8% | 18.4% | 13.4% | 18.4% | 89.4 | 51.2% | 71.2% | 51.6% | 45.1% | 41.2% | 35.1% | 15%
O=S(=O)(Nc1ccccn1)c1ccc(N=Nc2ccc(O)c3ncccc23)cc1 | 5.49% (active) | -24.1% (active) | -1.22% (active) | -1.83% (active) | -4.15% (active) | -11.5% (active) | 7.55% (active) | 4.77% (active) | 0.457% (active) | -15.1% (active) | 1.26% (active) | 22.4 | 8.85% (active) | -7.21% (active) | -1.59% (active) | 14.4% | 13.5% | 14.1% | -6.2% (active)
O=C1/C(=C\c2ccccc2)CN(C(=O)c2ccccc2)C/C1=C\c1ccccc1 | 5.88% (active) | 43% | 69.8% | 3.54% (active) | 33.3% | 45.1% | -0.797% (active) | 2.87% (active) | -33% (active) | -27% (active) | 14.3% | 70.5 | 36.5% | 50.1% | 26.6% | -12.2% (active) | -14.8% (active) | 21.9% | 48.7%
COc1ccc2c(c1)O/C(=C\c1ccc([N+](=O)[O-])o1)C2=O | 6.92% (active) | -73.5% (active) | -33.7% (active) | 6.05% (active) | -2.99% (active) | 56.6% | 0.117% (active) | -0.0457% (active) | 7.61% (active) | -10.7% (active) | -8.18% (active) | 12.4 | -1.31% (active) | 67.6% | -14.2% (active) | -8.36% (active) | 21.4% | 16% | -0.109% (active)
CCCCCCN1CCN(Cc2ccc(N(CC)CC)cc2)C(=O)C1=O | 50.8% | 34.8% | 25.4% | 52.4% | 41.6% | -4.48% (active) | 9.18% (active) | 19.1% | 3.37% (active) | 4.35% (active) | 28.3% | 58.8 | 54.6% | 32.5% | 32.1% | 5.54% (active) | 20.6% | 0.986% (active) | 25.5%
Cc1cc(=O)[nH]c(N/N=C/c2ccccc2O)n1 | 86.2% | 43.6% | 97.3% | 59.8% | 82.3% | 108% | 35% | 67.3% | 26.8% | 68.6% | 83.3% | 95.2 | 22.4% | 78.3% | 59.6% | 6.7% (active) | 104% | 16.3% | 48.7%
CCN(CC)CCSCCN(CC)CC | 101% | 97.1% | 103% | 99% | 98% | 89.4% | 91.9% | 105% | 98.5% | 105% | 101% | 94.3 | 96.4% | 98.9% | 109% | 108% | – | 108% | 94%
C/C(N)=C(\C#N)C(=O)c1ccccc1 | 106% | 86.4% | 106% | 105% | 107% | 91.5% | 102% | 110% | 112% | 99.2% | 103% | 97.9 | 104% | 99.5% | 101% | 112% | 111% | 105% | 94.1%
Fc1ccc2nc(-c3nc(-c4ccccc4)n4ccccc34)[nH]c2c1 | 16.9% | -32.9% (active) | -30.2% (active) | 10.1% | -0.279% (active) | -16.8% (active) | 53.3% | 39.8% | 38% | -25.9% (active) | -58.7% (active) | 55.9 | -71.2% (active) | -43.2% (active) | 1.27% (active) | 0.252% (active) | -5.1% (active) | -13.1% (active) | -0.867% (active)
COc1cc(-c2cc(/C=C3\C(=O)Nc4ccccc43)[nH]n2)cc(OC)c1OC | 53.7% | 37.2% | 68.1% | 51.1% | 25.4% | 46.5% | 22.3% | 6.03% (active) | 34.1% | 24.3% | 40.8% | 77.6 | 42% | 87.5% | 43% | 57.8% | 49.6% | 35.2% | 20.9%
O=C(Nc1cccc(-n2cc(-c3ccncc3)c(-c3cc(O)cc(Cl)c3)n2)c1)c1cc(C(F)(F)F)cc(C(F)(F)F)c1 | 50.3% | 49.1% | 73% | 37.7% | 58.5% | 40.3% | 26.9% | 19.5% | 3.15% (active) | 32.1% | 39.6% | 70.7 | 59.6% | 68.8% | 73% | 15.2% | 65.9% | 46.9% | 26.3%
O=C(Nc1ccc(Cl)cc1)N1NC(c2ccc(Cl)cc2)C=C1c1ccccc1 (configuration not stated) | 108% | 85.8% | 103% | 116% | 103% | 103% | 58.3% | 83.7% | 81.4% | 99.5% | 97% | 124 | 91.5% | 97% | 95.3% | 103% | 123% | 115% | 94%
Nc1ccccc1NC(=O)CCCCC(=O)Nc1ccc2c(c1)/C(=C/c1ccc[nH]1)C(=O)N2 | 66.9% | 72.2% | 68.2% | 92.7% | 81.6% | -5.06% (active) | 50.7% | 47.7% | 62.7% | 56.2% | 78.5% | 96.5 | 52.1% | 72.5% | 59.8% | 65.8% | 52.3% | 107% | 59.6%
COc1cc(Cl)cc(-c2nn(-c3cccc(NC(=O)Nc4ccc(Cl)c(C(F)(F)F)c4)c3)cc2-c2ccncc2)c1 | 13.8% | 11.1% | 37.5% | 8.78% (active) | 9.38% (active) | -9.18% (active) | 1.88% (active) | -9.68% (active) | -27.5% (active) | -29.1% (active) | 8.71% (active) | 19.2 | 16.6% | 12% | 30.2% | -22.6% (active) | 14.6% | 6.07% (active) | 8.1% (active)
COc1ccc(-c2nc(-c3nc4ccc(Cl)cc4[nH]3)c3ccccn23)cc1 | 52.7% | -24.8% (active) | -12.1% (active) | 0.296% (active) | -13% (active) | -3.43% (active) | 82.7% | 74.4% | 40.3% | 49.3% | -27.1% (active) | 82.5 | -77% (active) | -47.8% (active) | 84.8% | 8.15% (active) | -19.3% (active) | 33.6% | 64.7%
